# Measurements: ChEMBL document CHEMBL1961873, “Compounds: GSK PKIS; Assays: Nanosyn kinase panel” (2012)
# Columns and labels:
# [1] = target: 5'-AMP-activated protein kinase catalytic subunit alpha-2 (Homo sapiens) (UniProt P54646); details: at 1 µM
# [2] = target: T1, NUAK family SNF1-like kinase 1 (Homo sapiens) (UniProt O60285); details: at 0.1 µM
# T1 sequence (whole entry): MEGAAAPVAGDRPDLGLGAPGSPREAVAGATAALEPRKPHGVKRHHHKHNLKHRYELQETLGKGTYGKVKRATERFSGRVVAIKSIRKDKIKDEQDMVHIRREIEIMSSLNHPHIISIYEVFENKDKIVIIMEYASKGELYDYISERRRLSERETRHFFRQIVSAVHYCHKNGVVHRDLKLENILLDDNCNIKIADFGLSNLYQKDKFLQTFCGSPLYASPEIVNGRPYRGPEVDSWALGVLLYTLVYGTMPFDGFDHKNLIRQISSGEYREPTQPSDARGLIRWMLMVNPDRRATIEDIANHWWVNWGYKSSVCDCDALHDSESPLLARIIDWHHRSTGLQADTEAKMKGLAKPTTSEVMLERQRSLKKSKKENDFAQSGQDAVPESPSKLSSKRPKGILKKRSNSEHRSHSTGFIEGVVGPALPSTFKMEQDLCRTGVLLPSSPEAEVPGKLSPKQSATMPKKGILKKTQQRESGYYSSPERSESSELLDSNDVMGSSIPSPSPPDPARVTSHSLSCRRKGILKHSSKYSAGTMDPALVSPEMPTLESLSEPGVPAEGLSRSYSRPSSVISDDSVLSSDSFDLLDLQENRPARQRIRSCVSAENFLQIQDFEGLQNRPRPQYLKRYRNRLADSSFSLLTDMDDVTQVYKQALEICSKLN
# [3] = target: T1, NUAK family SNF1-like kinase 1 (Homo sapiens); details: at 1 µM
# [4] = target: T2, Serine/threonine-protein kinase BRSK1 (Homo sapiens) (UniProt Q8TDC3); details: at 0.1 µM
# T2 sequence (whole entry): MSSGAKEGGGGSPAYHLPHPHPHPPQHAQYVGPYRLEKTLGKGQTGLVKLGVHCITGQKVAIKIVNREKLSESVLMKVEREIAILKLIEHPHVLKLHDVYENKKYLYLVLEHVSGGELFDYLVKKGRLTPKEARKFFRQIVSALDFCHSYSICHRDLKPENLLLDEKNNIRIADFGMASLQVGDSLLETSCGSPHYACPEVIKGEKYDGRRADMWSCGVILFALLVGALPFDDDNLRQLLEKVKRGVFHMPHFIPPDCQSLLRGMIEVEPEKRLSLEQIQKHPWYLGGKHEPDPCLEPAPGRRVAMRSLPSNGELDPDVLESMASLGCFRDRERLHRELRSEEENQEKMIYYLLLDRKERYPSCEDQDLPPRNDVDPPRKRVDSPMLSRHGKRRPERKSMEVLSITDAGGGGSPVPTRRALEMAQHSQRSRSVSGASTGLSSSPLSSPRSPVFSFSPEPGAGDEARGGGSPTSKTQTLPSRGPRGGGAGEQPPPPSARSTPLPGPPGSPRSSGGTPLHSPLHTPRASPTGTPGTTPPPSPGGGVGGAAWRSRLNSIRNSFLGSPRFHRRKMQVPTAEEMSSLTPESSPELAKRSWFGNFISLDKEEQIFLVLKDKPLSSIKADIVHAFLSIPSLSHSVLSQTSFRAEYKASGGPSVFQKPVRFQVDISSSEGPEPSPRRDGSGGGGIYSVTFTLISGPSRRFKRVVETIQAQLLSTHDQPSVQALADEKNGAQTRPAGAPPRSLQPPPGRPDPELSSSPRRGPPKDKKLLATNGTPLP
# [5] = target: T2, Serine/threonine-protein kinase BRSK1 (Homo sapiens); details: at 1 µM
# [6] = target: T3, Serine/threonine-protein kinase BRSK2 (Homo sapiens) (UniProt Q8IWQ3); details: at 0.1 µM
# T3 sequence (whole entry): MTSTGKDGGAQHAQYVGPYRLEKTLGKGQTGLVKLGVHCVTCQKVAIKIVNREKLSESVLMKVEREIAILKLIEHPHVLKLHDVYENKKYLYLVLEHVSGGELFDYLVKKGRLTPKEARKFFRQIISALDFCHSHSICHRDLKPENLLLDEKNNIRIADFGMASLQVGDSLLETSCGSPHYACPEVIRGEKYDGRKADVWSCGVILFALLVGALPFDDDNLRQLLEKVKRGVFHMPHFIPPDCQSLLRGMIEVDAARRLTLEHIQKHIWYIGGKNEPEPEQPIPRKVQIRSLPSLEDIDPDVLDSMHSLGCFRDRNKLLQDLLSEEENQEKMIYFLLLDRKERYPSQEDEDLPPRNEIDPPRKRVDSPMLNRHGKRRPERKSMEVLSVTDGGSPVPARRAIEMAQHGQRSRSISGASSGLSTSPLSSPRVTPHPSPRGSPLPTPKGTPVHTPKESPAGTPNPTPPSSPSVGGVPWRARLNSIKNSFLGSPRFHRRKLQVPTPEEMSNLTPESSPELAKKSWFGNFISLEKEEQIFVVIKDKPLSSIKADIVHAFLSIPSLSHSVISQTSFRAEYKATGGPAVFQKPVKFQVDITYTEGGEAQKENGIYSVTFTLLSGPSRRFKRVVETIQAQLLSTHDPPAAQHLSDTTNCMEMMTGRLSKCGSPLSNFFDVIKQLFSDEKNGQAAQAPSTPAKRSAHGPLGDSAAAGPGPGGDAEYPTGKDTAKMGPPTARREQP
# [7] = target: T3, Serine/threonine-protein kinase BRSK2 (Homo sapiens); details: at 1 µM
# [8] = target: Calcium/calmodulin-dependent protein kinase type 1D (Homo sapiens) (UniProt Q8IU85); details: at 0.1 µM
# Calcium/calmodulin-dependent protein kinase type 1D (Homo sapiens), sequence (Q8IU85 whole entry, looked up): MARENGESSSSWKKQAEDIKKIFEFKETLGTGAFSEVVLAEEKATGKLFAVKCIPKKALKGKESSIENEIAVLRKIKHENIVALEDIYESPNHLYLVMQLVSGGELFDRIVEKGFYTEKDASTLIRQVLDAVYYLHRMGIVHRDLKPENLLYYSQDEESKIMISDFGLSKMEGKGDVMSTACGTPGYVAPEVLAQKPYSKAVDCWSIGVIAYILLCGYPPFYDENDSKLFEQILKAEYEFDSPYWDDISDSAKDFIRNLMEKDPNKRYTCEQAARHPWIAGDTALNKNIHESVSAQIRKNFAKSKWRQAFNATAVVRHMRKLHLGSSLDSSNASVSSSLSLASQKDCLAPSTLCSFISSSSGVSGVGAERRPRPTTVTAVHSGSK
# [9] = target: Calcium/calmodulin-dependent protein kinase type 1D (Homo sapiens) (UniProt Q8IU85); details: at 1 µM
# [10] = target: Calcium/calmodulin-dependent protein kinase type II subunit alpha (Homo sapiens) (UniProt Q9UQM7); details: at 0.1 µM
# Calcium/calmodulin-dependent protein kinase type II subunit alpha (Homo sapiens), sequence (Q9UQM7 whole entry): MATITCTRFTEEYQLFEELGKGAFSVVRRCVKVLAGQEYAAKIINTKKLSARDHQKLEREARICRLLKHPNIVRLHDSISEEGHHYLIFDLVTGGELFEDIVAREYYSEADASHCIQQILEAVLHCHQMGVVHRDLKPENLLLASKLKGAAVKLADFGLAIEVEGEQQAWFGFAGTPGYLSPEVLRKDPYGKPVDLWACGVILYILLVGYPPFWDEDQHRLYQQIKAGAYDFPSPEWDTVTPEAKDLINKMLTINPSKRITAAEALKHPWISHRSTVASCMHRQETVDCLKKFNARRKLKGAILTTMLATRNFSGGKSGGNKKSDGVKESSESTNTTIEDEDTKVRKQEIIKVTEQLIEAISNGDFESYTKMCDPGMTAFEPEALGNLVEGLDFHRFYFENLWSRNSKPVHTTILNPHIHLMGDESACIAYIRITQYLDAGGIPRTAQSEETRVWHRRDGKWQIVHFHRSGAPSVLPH
# [11] = target: Calcium/calmodulin-dependent protein kinase type II subunit alpha (Homo sapiens) (UniProt Q9UQM7); details: at 1 µM
# [12] = target: Calcium/calmodulin-dependent protein kinase type II subunit delta (Homo sapiens) (UniProt Q13557); details: at 0.1 µM
# Calcium/calmodulin-dependent protein kinase type II subunit delta (Homo sapiens), sequence (Q13557 whole entry): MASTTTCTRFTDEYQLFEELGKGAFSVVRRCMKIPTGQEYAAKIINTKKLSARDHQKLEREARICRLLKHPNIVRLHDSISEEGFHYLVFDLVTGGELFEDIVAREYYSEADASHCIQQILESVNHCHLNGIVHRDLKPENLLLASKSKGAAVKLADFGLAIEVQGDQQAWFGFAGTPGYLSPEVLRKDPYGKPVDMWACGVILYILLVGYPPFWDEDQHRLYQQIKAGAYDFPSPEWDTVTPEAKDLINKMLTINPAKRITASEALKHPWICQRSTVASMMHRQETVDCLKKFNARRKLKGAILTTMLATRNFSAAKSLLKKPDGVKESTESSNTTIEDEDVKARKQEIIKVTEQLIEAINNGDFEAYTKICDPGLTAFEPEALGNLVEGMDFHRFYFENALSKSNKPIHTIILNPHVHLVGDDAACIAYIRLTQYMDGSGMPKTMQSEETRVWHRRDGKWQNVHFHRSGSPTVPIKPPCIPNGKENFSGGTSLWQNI
# [13] = target: Calcium/calmodulin-dependent protein kinase type II subunit delta (Homo sapiens) (UniProt Q13557); details: at 1 µM
# [14] = target: T4, Calcium/calmodulin-dependent protein kinase type IV (Homo sapiens) (UniProt Q16566); details: at 0.1 µM
# T4 sequence (whole entry): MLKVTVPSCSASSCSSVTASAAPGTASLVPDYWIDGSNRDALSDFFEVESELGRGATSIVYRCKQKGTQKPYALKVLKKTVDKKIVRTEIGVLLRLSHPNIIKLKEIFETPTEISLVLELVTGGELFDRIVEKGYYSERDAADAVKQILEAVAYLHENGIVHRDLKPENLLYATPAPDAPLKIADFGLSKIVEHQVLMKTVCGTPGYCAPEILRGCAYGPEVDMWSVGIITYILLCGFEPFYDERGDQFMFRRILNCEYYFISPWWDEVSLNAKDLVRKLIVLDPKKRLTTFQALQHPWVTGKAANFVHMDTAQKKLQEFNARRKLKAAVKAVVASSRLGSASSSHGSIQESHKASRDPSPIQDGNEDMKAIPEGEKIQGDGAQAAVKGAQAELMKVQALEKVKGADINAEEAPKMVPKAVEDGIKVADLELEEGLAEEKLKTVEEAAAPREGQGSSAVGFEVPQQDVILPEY
# [15] = target: T4, Calcium/calmodulin-dependent protein kinase type IV (Homo sapiens); details: at 1 µM
# [16] = target: T5, Serine/threonine-protein kinase Chk1 (Homo sapiens) (UniProt O14757); details: at 0.1 µM
# T5 sequence (whole entry): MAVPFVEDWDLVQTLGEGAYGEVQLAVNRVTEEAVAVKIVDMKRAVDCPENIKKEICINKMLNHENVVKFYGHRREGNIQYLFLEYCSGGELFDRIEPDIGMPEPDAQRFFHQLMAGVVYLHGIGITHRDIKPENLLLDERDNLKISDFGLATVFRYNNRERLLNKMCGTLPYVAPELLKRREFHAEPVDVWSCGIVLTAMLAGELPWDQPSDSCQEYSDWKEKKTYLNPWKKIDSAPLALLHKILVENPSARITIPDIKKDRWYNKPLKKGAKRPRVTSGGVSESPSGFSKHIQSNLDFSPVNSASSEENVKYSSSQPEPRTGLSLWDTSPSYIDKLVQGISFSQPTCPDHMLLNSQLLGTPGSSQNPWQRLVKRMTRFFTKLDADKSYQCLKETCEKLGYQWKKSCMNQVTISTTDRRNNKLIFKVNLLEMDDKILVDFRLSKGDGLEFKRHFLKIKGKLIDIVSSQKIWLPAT
# [17] = target: T5, Serine/threonine-protein kinase Chk1 (Homo sapiens); details: at 1 µM
# [18] = target: Serine/threonine-protein kinase Chk2 (Homo sapiens) (UniProt O96017); details: at 0.1 µM
# Serine/threonine-protein kinase Chk2 (Homo sapiens), sequence (O96017 whole entry): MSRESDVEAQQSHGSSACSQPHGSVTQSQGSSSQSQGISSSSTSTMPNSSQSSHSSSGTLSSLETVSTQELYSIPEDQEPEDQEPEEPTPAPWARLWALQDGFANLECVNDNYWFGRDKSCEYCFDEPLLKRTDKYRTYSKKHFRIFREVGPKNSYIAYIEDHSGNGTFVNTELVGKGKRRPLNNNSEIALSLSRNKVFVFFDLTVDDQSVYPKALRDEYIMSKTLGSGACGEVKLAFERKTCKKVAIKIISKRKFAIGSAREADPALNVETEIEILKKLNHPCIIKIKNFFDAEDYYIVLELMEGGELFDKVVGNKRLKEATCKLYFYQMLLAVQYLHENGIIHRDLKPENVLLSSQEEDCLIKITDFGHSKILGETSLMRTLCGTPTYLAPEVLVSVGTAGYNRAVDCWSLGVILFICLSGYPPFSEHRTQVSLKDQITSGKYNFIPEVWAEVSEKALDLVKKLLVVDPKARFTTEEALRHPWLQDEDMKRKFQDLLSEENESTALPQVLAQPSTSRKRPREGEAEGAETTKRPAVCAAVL
# [19] = target: Serine/threonine-protein kinase Chk2 (Homo sapiens) (UniProt O96017); details: at 1 µM
# [20] = target: Death-associated protein kinase 1 (Homo sapiens) (UniProt P53355); details: at 0.1 µM;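 note: reported figure is the mean inhibition of DAPK1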
# Death-associated protein kinase 1 (Homo sapiens), sequence (P53355 whole entry, looked up): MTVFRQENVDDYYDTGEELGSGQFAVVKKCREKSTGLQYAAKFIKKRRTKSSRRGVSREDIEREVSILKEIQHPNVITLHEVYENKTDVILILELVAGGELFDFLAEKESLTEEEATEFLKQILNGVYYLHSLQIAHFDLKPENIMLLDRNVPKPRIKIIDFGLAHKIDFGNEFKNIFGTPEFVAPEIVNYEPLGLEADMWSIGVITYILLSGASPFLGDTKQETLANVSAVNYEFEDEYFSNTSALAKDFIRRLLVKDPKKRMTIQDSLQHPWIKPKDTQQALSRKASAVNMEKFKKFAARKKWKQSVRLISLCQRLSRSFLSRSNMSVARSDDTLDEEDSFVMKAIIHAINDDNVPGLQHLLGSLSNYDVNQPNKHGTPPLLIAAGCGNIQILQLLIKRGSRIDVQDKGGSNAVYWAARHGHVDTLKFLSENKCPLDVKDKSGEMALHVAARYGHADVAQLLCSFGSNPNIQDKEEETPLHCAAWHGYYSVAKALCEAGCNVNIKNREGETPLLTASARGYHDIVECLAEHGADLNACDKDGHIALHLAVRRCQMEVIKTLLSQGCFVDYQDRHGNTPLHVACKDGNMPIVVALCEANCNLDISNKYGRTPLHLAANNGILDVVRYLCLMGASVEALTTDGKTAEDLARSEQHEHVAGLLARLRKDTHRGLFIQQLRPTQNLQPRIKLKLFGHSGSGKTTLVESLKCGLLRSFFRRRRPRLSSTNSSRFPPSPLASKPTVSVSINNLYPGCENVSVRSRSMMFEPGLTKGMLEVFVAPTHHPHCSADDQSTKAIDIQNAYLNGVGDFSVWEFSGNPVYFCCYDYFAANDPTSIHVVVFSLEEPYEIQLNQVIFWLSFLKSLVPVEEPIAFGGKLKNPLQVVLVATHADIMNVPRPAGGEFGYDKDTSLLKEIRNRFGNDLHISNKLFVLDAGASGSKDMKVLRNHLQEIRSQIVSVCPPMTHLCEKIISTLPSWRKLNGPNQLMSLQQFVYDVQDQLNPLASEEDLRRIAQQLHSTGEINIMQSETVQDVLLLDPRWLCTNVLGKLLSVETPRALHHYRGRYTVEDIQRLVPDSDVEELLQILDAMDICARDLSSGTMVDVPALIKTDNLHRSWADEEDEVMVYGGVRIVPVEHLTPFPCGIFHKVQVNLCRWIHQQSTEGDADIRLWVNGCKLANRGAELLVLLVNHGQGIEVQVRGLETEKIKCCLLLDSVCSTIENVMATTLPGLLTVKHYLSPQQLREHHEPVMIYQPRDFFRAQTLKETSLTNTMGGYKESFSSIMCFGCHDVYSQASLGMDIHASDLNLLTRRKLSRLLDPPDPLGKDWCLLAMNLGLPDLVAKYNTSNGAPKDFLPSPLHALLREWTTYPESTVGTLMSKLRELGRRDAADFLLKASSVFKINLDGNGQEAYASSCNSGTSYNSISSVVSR
# 5'-AMP-activated protein kinase catalytic subunit alpha-2 (Homo sapiens), sequence (P54646 whole entry, looked up): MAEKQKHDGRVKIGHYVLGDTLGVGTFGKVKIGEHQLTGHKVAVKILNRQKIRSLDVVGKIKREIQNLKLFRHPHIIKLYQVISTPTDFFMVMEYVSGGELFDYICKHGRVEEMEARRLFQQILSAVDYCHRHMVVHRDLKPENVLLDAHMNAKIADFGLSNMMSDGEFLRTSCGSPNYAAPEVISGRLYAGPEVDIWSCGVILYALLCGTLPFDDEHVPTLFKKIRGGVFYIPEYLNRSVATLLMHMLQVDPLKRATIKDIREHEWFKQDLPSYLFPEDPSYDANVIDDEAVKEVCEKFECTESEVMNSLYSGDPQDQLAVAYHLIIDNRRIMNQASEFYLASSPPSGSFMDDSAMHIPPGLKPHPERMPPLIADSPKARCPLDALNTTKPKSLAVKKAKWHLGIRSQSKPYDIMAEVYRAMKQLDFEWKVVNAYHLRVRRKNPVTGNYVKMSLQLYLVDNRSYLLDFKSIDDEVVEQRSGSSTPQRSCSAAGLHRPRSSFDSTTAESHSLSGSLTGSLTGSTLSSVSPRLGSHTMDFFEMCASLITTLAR
SMILES,inhibition [1],inhibition [2],inhibition [3],inhibition [4],inhibition [5],inhibition [6],inhibition [7],inhibition [8],inhibition [9],inhibition [10],inhibition [11],inhibition [12],inhibition [13],inhibition [14],inhibition [15],inhibition [16],inhibition [17],inhibition [18],inhibition [19],inhibition [20]
Cc1ccc(NC(=O)c2ccoc2)cc1-c1ccc(C(=O)NCC2CC2)cc1,1.09%,-0.47%,-0.78%,0%,0.43%,1.99%,0.95%,-0.63%,-1.53%,1.08%,-3.72%,1.18%,-0.48%,-0.8%,-1.43%,2%,1.01%,1.96%,1.43%,3.89%
Cc1ccc(C(=O)NC(C)C)cc1-c1ccc(C(=O)NCC2CC2)cc1,-5.48%,3.9%,3.92%,1.12%,-1.28%,0.51%,1.61%,-1.04%,0.57%,-4.62%,-3.85%,-3.04%,-1.11%,-0.94%,-2.57%,-1.72%,-3.38%,-3.25%,-2.4%,-2.08%
CN(C)c1ccc2c(c1)/C(=C/Nc1ccc(S(N)(=O)=O)cc1)C(=O)N2,26.8%,39.5%,55.6%,11.3%,42.7%,18.5%,54.2%,0.43%,4.29%,3.79%,3.56%,2.54%,15%,0.96%,0.42%,8.69%,34.9%,1.42%,10.6%,1.57%
Fc1ccc(-c2ncn(C3CCNCC3)c2-c2ccnc(Oc3ccc(F)c(F)c3)n2)cc1,4.77%,2.44%,6.58%,1.29%,3.93%,3.75%,5.29%,-1.15%,-1.08%,2.48%,0.43%,1.91%,4.38%,-2.42%,-1.76%,-3.21%,5.61%,2.5%,2.87%,3.38%
CCS(=O)(=O)c1ccc(OC)c(Nc2ncc(-c3ccccc3Cl)o2)c1,2.95%,2.27%,1.46%,-1%,-0.58%,0.64%,-1.12%,0.68%,1.43%,2.2%,3.37%,1.45%,1.43%,2.52%,0.4%,5.3%,5.1%,-1.42%,-0.76%,4.59%
CNC(=O)c1cncc(/C=C/c2c(C)cccc2C)c1,0.33%,2.16%,2.93%,1.29%,5.17%,0.83%,5.16%,1.13%,0.73%,2.12%,3.13%,1.04%,1.43%,2.28%,0.99%,-0.79%,0.19%,-0.74%,-0.03%,0.17%
Fc1ccc(-c2ncn(CCCN3CCOCC3)c2-c2ccncc2)cc1,2.58%,0.22%,3.87%,1.09%,1.49%,1.32%,-0.21%,1.77%,1.54%,0.57%,1.91%,1.48%,2.85%,1.75%,2.08%,2.08%,-1.19%,-0.55%,-1.12%,0.52%
